The campaign covered roughly 96,000 compounds. About 19,000 (20%) were called active. The list is a sample of the results. A number with no mark means an inactive call.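 Rule for the calls: active = blocking of liver enzyme CYP2C9 beyond about 50% at 5 µM (limit read from the data); inactive = the rest.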
Molecular target: Cytochrome P450 2C9 (Homo sapiens) (UniProt P11712)
Experiment: blockers of cytochrome P450 2C9 activity – biochemical, luminescence, ADME assay, primary screen (AID 777)
Details: CYP2C9 Supersomes, luciferin-H conversion, at 5 µM, stronger effect = higher value

Sequence of Cytochrome P450 2C9 (Homo sapiens) (P11712 whole entry, looked up): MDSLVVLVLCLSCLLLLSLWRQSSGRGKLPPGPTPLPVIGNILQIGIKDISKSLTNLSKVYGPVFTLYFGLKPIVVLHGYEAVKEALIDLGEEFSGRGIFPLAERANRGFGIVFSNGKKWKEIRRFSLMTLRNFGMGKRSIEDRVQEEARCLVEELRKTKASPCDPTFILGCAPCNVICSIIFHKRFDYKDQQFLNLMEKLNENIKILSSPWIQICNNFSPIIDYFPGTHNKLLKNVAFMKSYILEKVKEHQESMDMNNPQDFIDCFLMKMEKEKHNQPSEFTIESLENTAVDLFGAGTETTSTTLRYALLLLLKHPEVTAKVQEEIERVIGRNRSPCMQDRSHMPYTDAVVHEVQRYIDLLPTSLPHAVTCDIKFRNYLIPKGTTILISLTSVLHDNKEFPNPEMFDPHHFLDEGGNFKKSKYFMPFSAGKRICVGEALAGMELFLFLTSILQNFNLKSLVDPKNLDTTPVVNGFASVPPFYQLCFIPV

SMILES	inhibition
O=C(O)c1cc(S(=O)(=O)N2CCCCCC2)c(Cl)cc1Cl	22.4%
O=S(=O)(Nc1ccc(Oc2ncccn2)c(Cl)c1)c1ccc(F)cc1	99.7% (active)
Cc1nc(SCC(=O)c2ccccc2)c([N+](=O)[O-])[nH]1	39.1%
COc1ccc2c(c1)OC(O)(C(F)(F)C(F)F)CC2=O (stereo unspecified)	78.5% (active)
COc1ccc(C(C)=O)cc1CN1C(=O)NC2(CCCCC2C)C1=O (stereo unspecified)	9.5%
Cc1noc(/C=C/N(C)C)c1S(=O)(=O)N1CCCC(C(=O)NCc2ccco2)C1 (stereo unspecified)	48.9%
COc1ccc(NS(=O)(=O)c2ccc(NC(C)=O)cc2)cc1OC	-8.7%
COc1cc(CNCc2cccs2)cc(Br)c1OC	8.7%
COc1ccc(-c2nnn(CC(=O)N(CCO)C(C(=O)NC3CCCC3)c3ccc(F)cc3)n2)cc1 (stereo unspecified)	-3.9%
COc1ccc(CCn2c(NCCCN3CCOCC3)nc3c2c(=O)[nH]c(=O)n3C)cc1	16.8%
CCOC(=O)COc1cc(OCC(=O)OCC)c2c(=O)cc(-c3ccccc3)oc2c1	70.3% (active)
CCCC(=O)Nc1cc(OCC)c(NC(=O)NC2CCCCC2)cc1OCC	4.7%
COc1ccc(C(=O)Nc2nc(-c3ccc(OC)cc3)c(-c3ccc([N+](=O)[O-])cc3)s2)cc1	19.7%
CCOc1ccccc1N(CC(=O)NC1CCCCC1)C(=O)CCCC(=O)Nc1ccccn1	79.8% (active)
COCCn1c(C)cc(C(=O)CSc2ncnc3sc4c(c23)CCC4)c1C	-41.7%
CC(C)n1c(C(O)c2ccccc2)nc2ccccc21 (stereo unspecified)	-0.4%
CC(C)(C)n1nnnc1C(c1cccs1)N(Cc1cccnc1)CC1CCCO1 (stereo unspecified)	19.7%
COc1ccc(OC)c(C(=O)c2ccc(C(=O)O)cc2)c1	9.5%
COc1ccc(NC2CC(=O)N(C)C2=O)cc1 (stereo unspecified)	1.8%
Cc1ccccc1-c1nnn(CC(=O)c2ccc(S(=O)(=O)N3CCCC3)cc2)n1	9%
Cn1c(=NC(=O)CSCC(=O)N2CCCCC2)sc2ccccc21	-39.3%
Cc1nn(Cc2ccccc2)c(Cl)c1C(=O)OC1CCOC1=O (stereo unspecified)	5.7%
CCOC(=O)C1CCN(C(=O)c2oc3ccc(S(=O)(=O)N4CCCCCC4)cc3c2C)CC1	53.6% (active)
CCN(CC(=O)Nc1ccccc1OC)C(=O)Cn1cnc2ccccc2c1=O	14.4%
CCC(C)Sc1nc(C)nc2c1c(=O)n(C)c(=O)n2C (stereo unspecified)	8.4%
CC(C)c1ccc(OCC(O)Cn2cnc3ccccc32)cc1 (stereo unspecified)	8.1%

From PubChem BioAssay AID777 (Sanford-Burnham Center for Chemical Genomics, 2007)
